Bioassay records as filed in PubChem BioAssay.
Most compounds without a hit are left out; they make up all but 2.4% or so of the library.
CHO-K1 Ca ag: counter-screen for M1 agonists: effect in parental CHO-K1 cells. Fluo-8 calcium fluorescence; scaled to maximal ATP response, vehicle zero. activation, % at 3 µM. 360,000 tested, 0.48% active; in the data active = activation above about 15%;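 note: untransfected CHO-K1 host cells lacking M1 receptor as counterscreen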
M1 PAM: positive allosteric modulators of human M1 muscarinic receptor; P11229; activation, % at 3 µM; CHO-K1 hM1, Fluo-8 calcium fluorescence, ACh EC20; 0% = ACh EC20, 100% = maximal ACh; AID 588819; 360,000 tested, 0.088% active; in the data active = activation above about 19%, passing the limit was not always enough
Target sequence (P11229 whole entry, looked up): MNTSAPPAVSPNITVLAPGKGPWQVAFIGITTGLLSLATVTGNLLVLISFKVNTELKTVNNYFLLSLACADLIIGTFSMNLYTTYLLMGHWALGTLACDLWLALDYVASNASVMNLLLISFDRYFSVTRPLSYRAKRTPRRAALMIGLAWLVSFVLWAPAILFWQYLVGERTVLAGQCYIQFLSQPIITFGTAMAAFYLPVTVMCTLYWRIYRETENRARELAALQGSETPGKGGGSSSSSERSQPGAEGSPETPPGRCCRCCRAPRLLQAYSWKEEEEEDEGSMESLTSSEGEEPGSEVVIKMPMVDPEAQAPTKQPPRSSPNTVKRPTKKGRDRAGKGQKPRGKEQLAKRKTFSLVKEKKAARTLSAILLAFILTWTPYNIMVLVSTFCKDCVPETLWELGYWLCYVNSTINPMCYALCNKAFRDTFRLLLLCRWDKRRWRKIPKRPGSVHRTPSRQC
CHRM1 agonist: agonists of human M1 muscarinic receptor; P11229; CHO-K1 hM1, Fluo-8 calcium fluorescence, agonist mode; 0% DMSO, 100% acetylcholine EC100; activation, % at 3 µM; 360,000 tested, 0.33% active; AID 588814;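 active = activation above the run's mean compound activation plus 3 SD, cut at about 16% in these data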;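 note: peak over basal fluorescence ratio within a 140 s kinetic read after compound addition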
CHO-K1 Ca antag: M1 antagonist counterscreen hit in parental CHO-K1 cells | ATP-induced calcium, Fluo-8 fluorescence | inhibition, % at 3 µM | 360,000 tested, 0.6% active | AID 602250;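 active = inhibition above a per-plate cutoff, the plate's mean sample inhibition plus 3 SD, cut at about 24% in these data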;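 note: 0% = DMSO plus EC80 ATP and 100% = DMSO alone without ATP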
CHRM1 antagonist: blocks human M1 muscarinic receptor; P11229; CHO-K1 hM1, Fluo-8 calcium fluorescence, ACh EC80 antagonist; inhibition, % at 3 µM; 360,000 tested, 1.3% active; AID 588852;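 active = percent inhibition above its own plate's cutoff, namely the mean of that plate's compound wells plus 3 SD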;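 note: peak over basal fluorescence ratio during 140 s after agonist addition; 0% = ACh EC80 plus DMSO and 100% = DMSO alone without agonist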
CHO-K1 Ca PAM: counter-screen for M1 PAMs: effect in parental CHO-K1 cells; AID 602247; 360,000 tested, 0.02% active; activation, % at 3 µM; ATP EC20, Fluo-8 calcium fluorescence; 0% at ATP EC20, 100% at ATP max;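 active = activation above the run cutoff, the mean activation of all test compounds plus 3 SD, cut at about 40% in these data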;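 note: peak over basal fluorescence ratio in a 140 s read after ATP addition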
Starred values were filed as active, the others as inactive; x = no result shown; ! = not active in a repeat.

SMILES	CHO-K1 Ca ag	M1 PAM	CHRM1 agonist	CHO-K1 Ca antag	CHRM1 antagonist	CHO-K1 Ca PAM
CCN(CC)CC(=O)Nc1scc2c1c(=O)oc1ccccc12	2	2	-4	-6	3	3
CCCOc1ccc(OC(=O)c2ccc(Br)o2)cc1	3	-8	45*	13	17	2
CN(C)S(=O)(=O)N1CCN(c2ccccc2)CC1	0	30*	8	-14	-35	-11
O=c1oc2ccc3ccccc3c2cc1-c1nnc(-c2ccccc2)o1	0	-3	-5	3	2	-3
COc1ccccc1CNc1nc(NCCNC(C)=O)c2sccc2n1	1	5	-8	-4	-19	18
Cc1cccc(C(C)C)c1NC(=O)c1ccc(CN(c2ccccc2)S(=O)(=O)c2ccccc2)cc1	0	3	1	26*	4	-13
O=C(NCc1ccccn1)c1ccccc1OCc1ccc(F)cc1	0	3	2	19	-3	-21
C=CCN(c1ccccc1)S(=O)(=O)c1ccc(Cl)c(C(=O)OCC(=O)c2[nH]c(C)c(C(C)=O)c2C)c1	4	-19	-7	29*	31*	-9
COc1cc(C(=O)Nc2ccc(-n3cnnn3)c(C)c2)cc(OC)c1OC	1	3	3	24*	-3	-7
Cc1cc(C)c2nc(N3CCC(C(=O)NCCCN4CC(C)CC(C)C4)CC3)sc2c1 (centres undefined)	2	-27	-10	-10	82*	27
CSc1ccc(CN(C)C(=O)C(Cc2ccccc2)NC(=O)c2ccccc2)cc1 (centres undefined)	8	-14	0	2	44*	7
COc1cc(CN2C[C@@H](CO)O[C@@H](n3cnc4c(NC5CCC5)ncnc43)C2)cc(OC)c1OC	0	5	3	-9	-8	32
O=C(COC(=O)c1cnccn1)Nc1ccc(Cl)cn1	0	12	4	27*	-16	-29
CN1CCCC(CC2c3ccccc3Sc3ccccc32)C1 (centres undefined)	2	-25	-3	1	99*	9
O=C(NNC(=S)NC(=O)c1ccccc1[N+](=O)[O-])c1ccccc1[N+](=O)[O-]	1	9	-4	-11	-2	29
O=C(CN1CCCCC1)NCC1(c2ccccc2)CCCC1	1	-26	-9	-11	40*	27
CCc1ccc(NS(=O)(=O)c2c(C(=O)N3CCCCCC3)c(C)n(C)c2C)cc1	0	-3	-3	-4	15	-12
Cc1ccc2c(c1)c1c(n2CC(O)CN2CCCCC2C)CCCC1 (centres undefined)	1	-24	-7	-5	42*	16
CCCOc1ccc(N2C(=O)CC(N3CCN(c4ccc([N+](=O)[O-])cc4)CC3)C2=O)cc1 (centres undefined)	25*	1	-2	2	-6	12
CCNCC(=O)N1c2ccccc2CCc2ccc(NC(=O)OC(C)C)cc21	2	9	-8	-12	-18	20
Cc1ccc(N2C(=O)c3cccc(Oc4ccc(Cl)cc4)c3C2=O)c(C)c1	0	-2	-1	-12	-1	7
CCN(CC)CCOC(=O)C(Cc1ccco1)Cc1cccc2ccccc12 (centres undefined)	6	-25	-5	-5	59*	13
CC1(O)N(CCC(=O)Nc2cccc(F)c2)C(=O)OC12CCCCC2 (centres undefined)	0	-5	-2	5	-1	-8
COC(=O)c1ccc(/C=N/OCC(=O)NC2CCCCCCC2)cc1	4	5	-4	-3	-10	19
CC(C(=O)c1ccc(-c2ccccc2)cc1)[n+]1cccc(NC(=O)c2ccccc2)c1 (centres undefined)	1	-25	-9	-16	50*	22
SMILES	CHO-K1 Ca ag	M1 PAM	CHRM1 agonist	CHO-K1 Ca antag	CHRM1 antagonist	CHO-K1 Ca PAM
COC(=O)[C@]1(C)N[C@H](CN(C)C(=O)c2ccc(F)cc2)[C@@H]2C(=O)N(Cc3ccccc3)C(=O)[C@@H]21	0	7	-3	-11	-10	0
COCCNC(=O)c1cccc(OC2CCN(Cc3ccc(C(=O)OC)cc3)CC2)c1	0	-17	19*	-6	71*	11
CCN(C(=O)COC(=O)c1ccc[nH]c1=O)c1cccc2ccccc12	1	7	-3	-10	-15	18
Cc1ccc(NC(=O)COC(=O)Cc2ccsc2)c(C)c1	0	11	-6	-3	-7	-5
O=C(/C=C/c1ccc(S(=O)(=O)N2CCOCC2)cc1)NC(=S)Nc1ccc(Cl)cc1Cl	0	9	-1	2	2	-3
Cc1ccc(OCCCn2c(=O)sc3ccccc32)cc1	-1	-10	-2	24*	17	-10
C=CCNC(=S)Nc1ccc(Cl)cc1F	16*	1	-4	8	7	8
O=C(Nc1ncc(S(=O)(=O)c2ccc([N+](=O)[O-])cc2)s1)c1ccccc1F	3	-17	30*	-7	32*	13
Cc1cc(N2CCN(c3ccccc3)CC2)n2ncnc2n1	2	9	-2	-8	-6	13
Cc1ccc(-n2c(C)cc(/C=C3\NC(=O)NC3=O)c2C)c(C)c1	1	-19	-8	-19	32*	25
COc1ccccc1NS(=O)(=O)c1ccc(C)c(C(=O)N2CCCC2)c1	0	26*	2	-20	-18	8
Nc1nc(NCCN2CCOCC2)nc(NCc2ccccc2)c1[N+](=O)[O-]	3	5	-4	-11	-3	16
COc1cccc(N2CCN(c3ncnc4c3[nH]c3ccc(F)cc34)CC2C)c1 (centres undefined)	11	-21	7	55*	83*	-4
COc1ccc(CN2CCC(Cc3ccccc3)CC2)cc1OC	0	-14	-11	14	25	-25
C=CCc1cc(Cl)ccc1OCCCNC(C)C	2	-9	-12	-2	13	21
O=C(Nc1ccncc1)c1ccc2c(c1)C(=O)N(C1CCCCC1)C2=O	9	-15	6	17	35*	12
CC(C)CC1Nc2ncnc(N3CCN(c4ccccn4)CC3)c2N(Cc2ccccc2)C1=O (centres undefined)	0	-30	-12	-13	38*!	-7
COCCNc1nc(N)c([N+](=O)[O-])c(NCc2ccccc2)n1	2	8	-1	-15	-2	-5
CC(C)c1ccccc1NC(=O)COc1ccc(C(=O)NCCc2ccccc2)cc1	3	3	-7	4	-2	14
COC(=O)c1ccc(C[n+]2ccccc2)cc1	0	9	-9	24*	-15	-6
N#Cc1ccsc1NC(=O)CCc1ccccc1	1	7	-2	-10	-6	16
COc1ccc(N/C(N)=N/c2nc(C)cc(C)n2)cc1	7	-14	-6	19	21	-5
